According to PubChem BioAssay:
Active and inactive are the calls of the source.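 The calls were made as follows, unless noted: active = inhibition at or above 50% at 10 µM; inactive = inhibition below 50%.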

Columns and labels:
[1] = inhibitors of TNFa-induced NFkB p65 translocation, primary screen, imaging, HUVEC, MLSMR starter and 10KST1 sets (AID 438;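 active = inhibition above 20% together with a positive visual image hit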;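 also: compound added about 3h40 before a 20 min TNFalpha stimulation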;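 as to inhibition: signal is the nuclear over cytoplasmic p65 intensity ratio per well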); conditions: HUVEC TNFa-induced p65 nuclear translocation; cell count: measured here: nuclei count (cytotoxicity indicator), at 2.08 µM; inhibition: at 2 µM, stronger effect = higher value, 0% TNFa-plus-vehicle, 100% no-TNFa wells
[2] = inhibitors of mutant huntingtin aggregation, primary screen, imaging, exon1htt(103Q)mCFP cells, high-content imaging (AID 483;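 active = visual image review flags a hit and inhibition of aggregation exceeds 20%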;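 also: compound exposure lasted 3 days before fixation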;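 as to nuclei count: percent of the per-plate median nuclei count of sample wells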); conditions: exon1htt(103Q)mCFP cell line, aggregate imaging, at 2 µM; inhibition of aggregation: stronger effect = higher value; nuclei count: measured here: cell count, toxicity
[3] = inhibitors of E-selectin induction by TNFa, primary screen, imaging, HUVEC, immunofluorescence, MLSMR starter and 10KST1 sets (AID 487;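 active = visually confirmed hit in the image check and inhibition above 20%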;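 as to inhibition: signal is fraction of cell area covered by stained E-selectin grains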;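 as to nuclei count: 100% = median nuclei count of all wells on the same plate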); conditions: HUVEC TNFalpha-induced E-selectin immunofluorescence imaging, at 2 µM; inhibition: stronger effect = higher value; nuclei count: measured here: cell number, toxicity
[4] = biological target: Voltage-gated potassium channel subunit beta-2 (Rattus norvegicus) (UniProt P62483); assay: KvBeta enzyme negative modulators, primary screen, biochemical, NADPH fluorescence (AID 622;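 active = fluorescence slope higher than the sample average by over 3 SD, cut at about -0.22 in these data, passing the limit was not always enough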;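 also: slope of raw intensity against log time taken from 70 to 1610 s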); conditions: recombinant KvBeta, 4-cyanobenzaldehyde reduction, at 10 µM, stronger effect = higher value
[5] = biological target: Voltage-gated potassium channel subunit beta-2 (Rattus norvegicus) (UniProt P62483); assay: KvBeta positive modulators, primary screen, biochemical, NADPH fluorescence (AID 623;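 active = NADPH fluorescence slope more negative than the mean of all samples by about 3 SD, 99.7% confidence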;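 also: fluorescence intensity change per second fitted from 20 to 320 s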); conditions: Recombinant KvBeta, NADPH fluorescence decrease slope, 10 min; at 10 µM; stronger effect = lower value
[6] = biological target: Alpha-2C adrenergic receptor (Homo sapiens) (UniProt P18825); assay: modulators of alpha2C/GIRK thallium flux, primary screen, cell-based, HEK293 alpha2C/GIRK1/2 (AID 624;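 active = fluorescence slope after compound addition differing from the mean of all screened samples at 99.7% confidence, in either direction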;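 also: slope of fluorescence ratio to pre-addition baseline per second over 15 to 24 s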); conditions: thallium flux BTC fluorescence, at 10 µM, actives lie on both sides
[7] = inhibitors of Sendai virus-induced IRF3 signaling, primary screen, TLR/RLR signaling modifier project, cell-based, Sendai virus stimulus, luciferase, 10K MLSCN set (AID 602276); conditions: HEK293 RL24 IRF3 luciferase reporter, at 10 µM, stronger effect = higher value;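 also: firefly luciferase from ISG56 promoter only with Renilla not read in this screen; 0% = Sendai virus plus DMSO and 100% = medium plus DMSO without virus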
[8] = inhibitors of poly I:C-induced TLR3 signaling, primary screen, cell-based, poly I:C stimulus, luciferase, 10K MLSCN set (AID 602277;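 active = inhibition of the reporter signal at or above 50%; inactive = inhibition below 50%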); conditions: HEK293-TLR3 RL24 IRF3 luciferase reporter, at 10 µM, stronger effect = higher value

Alpha-2C adrenergic receptor (Homo sapiens), sequence (P18825 whole entry, looked up): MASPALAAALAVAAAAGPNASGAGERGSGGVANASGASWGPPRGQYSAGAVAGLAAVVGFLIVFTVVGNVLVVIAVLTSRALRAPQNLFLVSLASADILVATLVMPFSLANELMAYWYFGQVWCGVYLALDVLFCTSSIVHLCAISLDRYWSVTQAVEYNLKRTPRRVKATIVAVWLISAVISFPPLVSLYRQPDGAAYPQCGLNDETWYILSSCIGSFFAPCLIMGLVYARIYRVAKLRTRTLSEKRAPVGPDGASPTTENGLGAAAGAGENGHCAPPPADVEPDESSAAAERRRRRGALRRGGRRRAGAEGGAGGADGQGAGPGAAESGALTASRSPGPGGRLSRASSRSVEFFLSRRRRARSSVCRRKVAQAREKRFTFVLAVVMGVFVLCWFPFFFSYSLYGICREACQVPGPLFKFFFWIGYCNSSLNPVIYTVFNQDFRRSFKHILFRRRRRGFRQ
Voltage-gated potassium channel subunit beta-2 (Rattus norvegicus), sequence (P62483 whole entry, looked up): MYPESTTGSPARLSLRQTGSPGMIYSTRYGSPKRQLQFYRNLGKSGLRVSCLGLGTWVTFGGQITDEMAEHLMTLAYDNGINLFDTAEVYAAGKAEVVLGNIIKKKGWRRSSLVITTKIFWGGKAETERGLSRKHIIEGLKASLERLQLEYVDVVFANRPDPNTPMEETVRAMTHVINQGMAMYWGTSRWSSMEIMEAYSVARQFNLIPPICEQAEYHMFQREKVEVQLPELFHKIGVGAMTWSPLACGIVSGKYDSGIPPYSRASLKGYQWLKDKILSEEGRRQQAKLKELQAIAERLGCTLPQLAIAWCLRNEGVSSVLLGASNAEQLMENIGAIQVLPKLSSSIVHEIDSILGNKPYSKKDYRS

| Structure (SMILES) | cell count [1] | inhibition [1] | inhibition of aggregation [2] | nuclei count [2] | inhibition [3] | nuclei count [3] | fluorescence slope [4] | NADPH fluorescence slope [5] | slope [6] | inhibition [7] | inhibition [8] |
| --- | --- | --- | --- | --- | --- | --- | --- | --- | --- | --- | --- |
| COCCn1c(-c2ccco2)nc2nc3ccccc3nc21 | 237 | 1.6% (inactive) | 23.4% (inactive) | 69.1% | -4.2% (inactive) | 98.9% | -0.255 (inactive) | -2.3e-05 (inactive) | 0.00377 (inactive) | -0.433% (inactive) | -3.38% (inactive) |
| Cc1ccc(S(=O)(=O)N2CCOCC2)cc1C(=O)Nc1nc(-c2cccnc2)cs1 | 294 | 10.3% (inactive) | -1.2% (inactive) | 99.3% | -22.3% (inactive) | 100% | -0.527 (inactive) | 2.5e-05 (inactive) | 0.00585 (inactive) | 7.72% (inactive) | 15.3% (inactive) |
| COC(=O)c1ccc(C)c(NS(=O)(=O)c2ccc3c(c2)OCCO3)c1 | 263 | 12.5% (inactive) | 22.6% (inactive) | 56.8% | -60.4% (inactive) | 94% | -0.393 (inactive) | -5.8e-05 (inactive) | 0.00526 (inactive) | 43.8% (inactive) | 58.5% (active) |
| Cn1c(=O)c2c(nc(SCCOc3ccc4ccc(=O)oc4c3)n2C)n(C)c1=O | 581 | 3.3% (inactive) | 7.2% (inactive) | 107% | -34.8% (inactive) | 95.1% | -0.53 (inactive) | -3.8e-05 (inactive) | 0.00534 (inactive) | 5.44% (inactive) | 23.8% (inactive) |
| COc1cc(-c2nnc(SCc3c(F)cccc3Cl)o2)cc(OC)c1OC | 803 | 4.4% (inactive) | 8.8% (inactive) | 103% | 3.2% (inactive) | 106% | -0.493 (inactive) | -1.6e-06 (inactive) | 0.00634 (inactive) | -11.9% (inactive) | 1.41% (inactive) |
| CCOC(=O)C1(C)NC(c2ccc(OC)c(OC)c2)C2C(=O)N(CC)C(=O)C21 (stereo not drawn) | 369 | -8.4% (inactive) | 29.1% (inactive) | 105% | -211% (inactive) | 182% | -0.598 (inactive) | -9.8e-06 (inactive) | 0.00547 (inactive) | 1.25% (inactive) | 14.3% (inactive) |
| N#Cc1cc2c(nc1SCC(=O)Nc1sc3c(c1C#N)CCC3)CCCCC2 | 606 | 5.3% (inactive) | -0.2% (inactive) | 103% | 32.4% (inactive) | 104% | -0.323 (inactive) | -4.1e-05 (inactive) | 0.00575 (inactive) | 1.89% (inactive) | -0.19% (inactive) |
| CCC(C)c1ccc(NC(=O)c2cccnc2)cc1 (stereo not drawn) | 393 | 18% (inactive) | 2.8% (inactive) | 113% | -48.5% (inactive) | 130% | -0.395 (inactive) | 3e-05 (inactive) | 0.00669 (inactive) | -47.8% (inactive) | -142% (inactive) |
| O=C(Nc1ccccc1N1CCN(c2ccc(F)cc2)CC1)c1ccccc1 | 423 | 7.6% (inactive) | -1% (inactive) | 104% | -122% (inactive) | 134% | -0.44 (inactive) | -3.4e-05 (inactive) | 0.00515 (inactive) | 14% (inactive) | 21.1% (inactive) |
| CCCCOC(=O)CNc1nnc(SCC(=O)OCC)[nH]c1=O | 659 | -10.5% (inactive) | 9.9% (inactive) | 94.8% | -32.4% (inactive) | 110% | -0.572 (inactive) | -7.9e-06 (inactive) | 0.00508 (inactive) | 2.96% (inactive) | -3.08% (inactive) |
| COC(=O)C1=C(C)NC(=O)C1(Nc1ccc(Cl)cn1)C(F)(F)F (stereo not drawn) | 324 | 1.8% (inactive) | 3.9% (inactive) | 95.1% | -63.7% (inactive) | 125% | -0.317 (inactive) | -1.2e-05 (inactive) | 0.00613 (inactive) | 13.8% (inactive) | 32.2% (inactive) |
| CCOC(=O)N1CCN(c2c(NCCN(C)Cc3ccccc3)c(=O)c2=O)CC1 | 578 | -2% (inactive) | 9.3% (inactive) | 105% | -62.3% (inactive) | 124% | -0.492 (inactive) | -1.8e-05 (inactive) | 0.00728 (inactive) | 1.64% (inactive) | 6.95% (inactive) |
| COc1cccc(-n2c(SCC(=O)Nc3cc(C)on3)nc3c([nH]c4ccccc43)c2=O)c1 | 600 | 8% (inactive) | -10.2% (inactive) | 89.7% | -41% (inactive) | 118% | -0.539 (inactive) | -7.7e-06 (inactive) | 0.00757 (inactive) | 24% (inactive) | 28.7% (inactive) |
| OC1C=CSc2nc3ccccc3n21 (stereo not drawn) | 398 | 4.9% (inactive) | -12.9% (inactive) | 102% | -50.3% (inactive) | 113% | -0.467 (inactive) | -3.8e-05 (inactive) | 0.00527 (inactive) | 4.8% (inactive) | 17.8% (inactive) |
| Cc1nn(Cc2ccc(C(=O)NC3CCCCC3)o2)c(C)c1Br | 463 | -0.6% (inactive) | 24.1% (inactive) | 72.2% | -30.6% (inactive) | 108% | -0.395 (inactive) | -3.4e-05 (inactive) | 0.00387 (inactive) | 7.39% (inactive) | 11.6% (inactive) |
| O=C(C1CCCN(S(=O)(=O)c2cccnc2)C1)N1CCN(c2ccccn2)CC1 (stereo not drawn) | 671 | -0.3% (inactive) | -27.9% (inactive) | 108% | -1.7% (inactive) | 108% | -0.581 (inactive) | -1.6e-05 (inactive) | 0.00648 (inactive) | 5.38% (inactive) | 14% (inactive) |
| Fc1cccc(NCc2cn3ccccc3n2)c1 | 664 | -8% (inactive) | -73.5% (inactive) | 91.8% | -64.2% (inactive) | 120% | -0.209 (inactive) | -1.6e-05 (inactive) | 0.00555 (inactive) | -1.05% (inactive) | -62.5% (inactive) |
| COc1ccc2nc(CC(C)(C)CC(=O)O)c[n+]([O-])c2c1 | 377 | -1% (inactive) | -0.5% (inactive) | 110% | -11.7% (inactive) | 94% | -0.587 (inactive) | -1.8e-05 (inactive) | 0.0065 (inactive) | 10.6% (inactive) | 29.8% (inactive) |
| COCCN(CC(=O)NCc1ccccc1)C(=O)CCC(=O)Nc1ccccn1 | 663 | -4.4% (inactive) | 6.3% (inactive) | 86% | 38.3% (inactive) | 117% | -0.506 (inactive) | -2.7e-05 (inactive) | 0.00555 (inactive) | 19.1% (inactive) | 19.4% (inactive) |
| CCOc1ccc(N(CC(=O)OC)S(=O)(=O)c2ccc(OC)c(OC)c2)cc1 | 444 | 6.3% (inactive) | -1.6% (inactive) | 104% | 9.4% (inactive) | 101% | -0.455 (inactive) | 6.6e-05 (inactive) | 0.00363 (inactive) | -8.61% (inactive) | 15.5% (inactive) |
| O=C(Nc1nc(-c2ccccn2)cs1)C1CC1 | 673 | -3.3% (inactive) | 2.7% (inactive) | 94.5% | -21% (inactive) | 115% | -0.482 (inactive) | -7.5e-05 (inactive) | 0.00645 (inactive) | -68.6% (inactive) | -114% (inactive) |
| CC(=O)c1cc(-c2ccc(F)cc2)n(CCC(=O)Nc2cc(C)[nH]n2)c1C | 360 | 0% (inactive) | -4.1% (inactive) | 102% | 0% (inactive) | 118% | -0.507 (inactive) | -3.1e-05 (inactive) | 0.00525 (inactive) | 4.04% (inactive) | 25.9% (inactive) |
| COc1cccc(-n2c(SCC(=O)N3CCCC3)nc3c([nH]c4ccccc43)c2=O)c1 | 493 | -5.9% (inactive) | 0.6% (inactive) | 75.6% | 5.4% (inactive) | 91.8% | -0.544 (inactive) | -1.5e-05 (inactive) | 0.00652 (inactive) | -9.13% (inactive) | 55.5% (active) |
| CCOc1cc(C2NC(=O)NC(O)(C(F)(F)F)C2C(=O)c2ccccc2)ccc1OC (stereo not drawn) | 383 | 6.8% (inactive) | 4.9% (inactive) | 86.1% | -51% (inactive) | 121% | -0.378 (inactive) | 3.5e-05 (inactive) | 0.00542 (inactive) | 5.58% (inactive) | 11.7% (inactive) |
| CN1C(=O)CCC1(O)c1ccccc1 (stereo not drawn) | 565 | -9.2% (inactive) | 18.6% (inactive) | 54.1% | -51.3% (inactive) | 103% | -0.392 (inactive) | 1.8e-06 (inactive) | 0.00341 (inactive) | 11.4% (inactive) | 38.2% (inactive) |
| COc1cc(C)nc(N2CCCC(C(=O)Nc3cccc(Cl)c3Cl)C2)n1 (stereo not drawn) | 395 | 3.6% (inactive) | -14.9% (inactive) | 109% | -0.7% (inactive) | 103% | -0.467 (inactive) | -2.4e-05 (inactive) | 0.00338 (inactive) | 4.19% (inactive) | 21.4% (inactive) |
| COc1ccc(CCNc2oc(COc3ccccc3Cl)nc2C#N)cc1OC | 643 | 0.3% (inactive) | -3% (inactive) | 99.9% | -24.6% (inactive) | 109% | -0.462 (inactive) | -5.7e-05 (inactive) | 0.00453 (inactive) | 1.77% (inactive) | -11% (inactive) |
| COc1cc(C(c2sc3nc(C)nn3c2O)N2CC(C)CC(C)C2)cc(OC)c1OC (stereo not drawn) | 468 | -3.4% (inactive) | -10.7% (inactive) | 114% | -18.2% (inactive) | 109% | -0.505 (inactive) | -0.00015 (inactive) | 0.00579 (inactive) | 9.58% (inactive) | 18.7% (inactive) |
